Rows were chosen to be rich in hits. Some 19% of all compounds tested hit in one or more screens of this group.
TDP1 cell noCPT: qHTS for Inhibitors of human tyrosyl-DNA phosphodiesterase 1 (TDP1): qHTS in cells in absence of CPT. Potency, µM (series often up to 46.2 µM), without a hit: at the top dose activity change, negative = growth inhibition, actives largely listed as inhibitors. hit rate 15% among 420,000. AID 686978, 2013. DT40 Tdp1-/- hTDP1 cells, no CPT, ATP luminescence, 48 h; further: nearly all actives have a fitted effect of over 55% in size
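Camptothecin absent (DMSO only). Human TDP1-complemented DT40 knockout cells, 400 cells/well, 37 °C for minimum 48 hr; ATP measured via CellTiter-Glo, 30 min dark incubation, luminescence.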
DT40 TDP1 CPT: qHTS for Inhibitors of human tyrosyl-DNA phosphodiesterase 1 (TDP1): qHTS in cells in presence of CPT; Potency, µM (highest dose often 46.2 µM), for inactives: at the highest dose activity change, negative = growth inhibition, usual class: inhibitors; chicken DT40 Tdp1-/-;hTDP1 cells + 20 nM CPT, ATP luminescence, 48 h; hit rate 12% among 420,000; further: nearly all actives have a fitted effect of over 55% in size
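Chicken DT40 Tdp1-/- cells stably complemented with human TDP1 were seeded at 400 cells/well in medium containing 20 nM camptothecin, exposed to pin-transferred compounds, and grown at 37 °C for at least 48 hr. Viability was read as ATP luminescence.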
KB-3-1 cytotox: qHTS assay for MDR1-selective chemotherapeutics: Primary screen using the parental adenocarcinoma cell KB-3-1; AID 1347075, 2019; Potency, µM (series often up to 46.1 µM), usual class: cytotoxic; hit rate 1.4% among 400,000; KB-3-1 viability, CellTiter-Glo ATP luminescence, 72 h; further: nearly all actives have a fitted effect of over 60% in size
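Cells are dispensed, compounds pinned in, plates held at 37 °C for 72 h, then CellTiter-Glo is added and luminescence read after 10 minutes. Cell line: parental KB-3-1 in phenol-red-free DMEM, 10% FBS.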
HT1080-NT tox: qHTS for induction of synthetic lethality in tumor cells producing 2HG: qHTS for the HT-1080-NT fibrosarcoma cell line. HT-1080-NT fibrosarcoma viability, CellTiter-Glo ATP luminescence, 48 h. hit rate 1.6% among 360,000. Potency, µM (series often up to 46.1 µM), for the others: top-dose activity, negative = less viability, most hits filed as cytotoxic. AID 686970, 2013;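 further: NT is the 2HG producing partner of a matched IDH1 knockdown line; 0% = DMSO-treated cells and -100% = media-only wells without cells; nearly all actives have a fitted effect of over 55% in size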
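A 48-hour cytotoxicity screen used HT-1080-NT cells plated 2 hours before compound delivery. ATP-based CellTiter-Glo luminescence measured viability, normalized to DMSO and no-cell controls.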
KB-V1 MDR tox: qHTS assay for MDR1-selective chemotherapeutics: Primary screen using the drug-selected MDR subline cells KB-V1. AID 1347076, 2019. Potency, µM (doses to about 46.1 µM), hits mostly cytotoxic. KB-V1 MDR cells viability, CellTiter-Glo, 72 h. hit rate 3.4% among 400,000; further: nearly all actives have a fitted effect of over 60% in size
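Readout: CellTiter-Glo luminescence, 10 min after addition. Cells: KB-V1 MDR subline, 72 h at 37 degrees C with compound. Analysis: corrected, normalized data fitted to concentration-effect curves.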
HT1080 IDH1KD tx: qHTS for induction of synthetic lethality in tumor cells producing 2HG: qHTS for the HT-1080-IDH1KD cell line | HT-1080 IDH1 knockdown viability, ATP luminescence, 48 h | Potency, µM (doses to about 46.1 µM), without a hit: top-dose activity, negative = toxicity, most hits filed as cytotoxic | hit rate 2% among 360,000 | AID 686971, 2013;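 further: 0% = DMSO wells and -100% = cell-free medium wells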
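IDH1KD HT-1080 cells, 750/well, RPMI + 5% FBS; compound pinned after 2 h settling; 48 h, 37 °C; CellTiter-Glo luminescence; % activity normalised to DMSO and no-cell wells; curves fitted, classed by r2 and efficacy.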
* hit, by the source's call; i = inactive; ? = inconclusive; / = no result shown; [ ] = dose if it differs, or a comment. The call rests on the fitted dose curve; in most records, active means well fitted curve in the direction sought with a large enough effect; inconclusive means small, poorly fitted or top-dose-only effect, or another doubt; inactive means no such curve, though single readings can be large; an effect the other way counts as inactive or inconclusive. Unless noted, on the % scale 0 is the no-effect control and ±100 the full control effect; potency means the concentration at half of the fitted maximal effect.

SMILES	TDP1 cell noCPT	DT40 TDP1 CPT	KB-3-1 cytotox	HT1080-NT tox	KB-V1 MDR tox	HT1080 IDH1KD tx
Cc1cc(C)cc(NC(=O)c2cc(S(=O)(=O)N3CCOCC3)cn2C)c1	-11.8%	7.6%	/	/	/	/
CCOC(=O)CSc1nc2c([nH]c3ccccc32)c(=O)n1-c1ccc(OCC)cc1	-28.3%	-27.2%	i	/	i	/
CCn1cc(C(=O)O)c(=O)c2cc(F)c(N3CCN(C(=O)Nc4ccccc4)CC3)cc21	23.1µM*	20.6µM*	i	1.3%[9.24 µM]	i	-8.4%
CC(=O)c1ccc(S(=O)(=O)N2CCCC(N(C)CCc3ccccn3)C2)cc1 (configuration not stated)	-18.5%	-5.4%	?	1.4%	?	1.3%
CCOC(=O)c1c(NC(=O)c2ccco2)sc2c1CCCCC2	29.1µM*	29.1µM*	i	2.5%	i	4.3%
COCCNC(=O)C1(C)CCN(C(=O)c2cc(-c3ccccc3)cs2)C1 (configuration not stated)	-28.6%	-21.7%	i	10.1%	i	10.9%
CC(=NO)C1CCC2C3CCC4=CC(=NO)CCC4(C)C3C(O)CC12C (configuration not stated)	16.4µM*	13µM*	?	-4.1%	20.6µM*	-8.7%
CC1Cc2ccccc2N1C(=O)CO/N=C/c1ccccc1OC(F)F (configuration not stated)	20.6µM*	?	i	-1.7%	?	-18.7%
O=c1c(CCc2ccccc2)nc2cnc(N3CCOCC3)nc2n1C[C@H]1CCCO1	13.3%	?	/	/	/	/
COc1ccc(NC(=O)C(C)N2Cc3ccccc3C2=O)cc1OC (configuration not stated)	0.2%	-3.2%	i	/	i	/
CC(C)(C)c1ccccc1NC(=O)Nc1nc(C(N)Cc2ccc(F)cc2)cs1 (configuration not stated)	20.6µM*	?	i	?	i	?
Cc1ccc(-n2cnc(=O)c3cccnc32)cc1	-10.7%	-6.0%	i	10.2%	i	2.0%
C=CCNC(=S)NNC(=O)c1ccc(Br)cc1	?	?	14.6µM*	10.6%	11.6µM*	4.4%
CCCCn1nnnc1C(c1cc2ccccc2o1)N1CCN(C/C=C/c2ccccc2)CC1 (configuration not stated)	16.4µM*	20.6µM*	?	?	?	?
Cc1nc(Cl)cc(N/N=C/c2ccc(O)cc2)n1	?	3.4%	i	-16.0%	i	3.9%
CCOC(=O)c1c(NC(=O)/C=C/c2ccc(C)cc2)sc(C(C)=O)c1C	-5.9%	-3.4%	i	/	?	/
Cc1ccc(C)c(NC(=S)N/N=C2\CCc3ccccc32)c1	20.6µM*	?	?	-8.3%	i	?
CC(C)c1ccc(CNc2ccc3c(c2)ncn3C)cc1	?	23.1µM*	?	-4.1%	?	-11.5%
COc1cc(OC)c(NC(=O)CC(c2cccs2)N2Cc3ccccc3C2=O)cc1Cl (configuration not stated)	18.4µM*	23.1µM*	i	/	i	/
Cc1ccccc1NC(=O)Cn1c(=O)n(CCC(=O)N2CCc3ccccc3C2)c(=O)c2ccccc21	14.6µM*	16.4µM*	i	/	i	/
Cc1ccc(-c2nc3ccccc3n2C(C)C(=O)NC(C)(C)C)cc1 (configuration not stated)	-16.8%	9.4%	i	16.1%	i	8.9%
Cc1c(N2C(=O)/C(=C\C3CC=CCC3)SC2=S)c(=O)n(-c2ccccc2)n1C (configuration not stated)	?	?	i	?	i	18.4µM*
O=C(CN1C(=O)NC2(CCCCC2)C1=O)Nc1cccc(Cl)c1Cl	?	-23.4%	i	-0.6%	i	-9.9%
CCOCN(C(=O)CSc1nc2ccccc2[nH]1)c1c(C)cccc1CC	23.1µM*	14.6µM*	i	/	i	/
CC(=O)c1cn(CC(=O)Nc2c(C)cccc2C)c2ccccc12	8.2µM*	10.3µM*	?	-7.2%	i	?
SMILES	TDP1 cell noCPT	DT40 TDP1 CPT	KB-3-1 cytotox	HT1080-NT tox	KB-V1 MDR tox	HT1080 IDH1KD tx
Cc1nn(-c2ccc(F)cc2)c(-n2cccc2)c1C(=O)N1CCN(c2ccccc2F)CC1	/	/	?	/	10.3µM*	/
COc1ccc(-c2nsc(NC(=O)c3oc4ccccc4c3C)n2)cc1	-28.5%	?	/	/	/	/
c1ccc(N2CCN(CC3CCCCC3)CC2)cc1	2.7%	-15.8%	i	1.2%	i	-13.2%
Brc1ccc(-c2ncc3ccccn23)cc1	0.4%	19.4%	i	0.0%	i	14.5%
Nc1c(N(CCCO)C(=O)CCCN2C(=O)c3cccc4cccc(c34)C2=O)c(=O)[nH]c(=O)n1Cc1ccccc1	?	10.3µM*	i	13.8%	i	15.2%
CC1=NN(c2ccccc2)C(=O)/C1=C\c1cn(CCC#N)nc1-c1ccc(Cl)cc1	?	?	i	-0.4%	i	-5.9%
O=C1CC2CC1C(C(=O)O)C2C(=O)O (configuration not stated)	5.5%	4.2%	i	5.8%	i	?
CCOC(=O)c1c(C)nc2ccccn12	-10.4%	-6.4%	i	-1.8%	i	?
COc1ccc(-c2ccc(CN3C(CC(C)C)C(=O)N(Cc4cn(CCC5OCCCO5)nn4)CCS3(=O)=O)cc2)cc1OC (configuration not stated)	?	13µM*	?	-7.1%	i	-14.3%
Clc1cccc(-n2ncc3c(N4CCC(Cc5ccccc5)CC4)ncnc32)c1	-2.8%	-14.8%	i	/	i	/
CCOC(=O)C1(Cc2cccc(F)c2)CCN(C(=O)COC)CC1	-9.1%	-21.5%	i	0.0%	i	-0.3%
